Most compounds without a hit are left out; they make up all but 3.9% or so of the library.
FLuc inh – inhibitors of firefly luciferase | P08659 | purified firefly luciferase, luminescence, 8 min | Potency, µM (titrated, usually from 57.1 µM), actives largely listed as inhibitors | actives 2.2% (n = 72,000); further: nearly all actives have a fitted effect of over 40% in size
Target sequence (P08659 whole entry, looked up): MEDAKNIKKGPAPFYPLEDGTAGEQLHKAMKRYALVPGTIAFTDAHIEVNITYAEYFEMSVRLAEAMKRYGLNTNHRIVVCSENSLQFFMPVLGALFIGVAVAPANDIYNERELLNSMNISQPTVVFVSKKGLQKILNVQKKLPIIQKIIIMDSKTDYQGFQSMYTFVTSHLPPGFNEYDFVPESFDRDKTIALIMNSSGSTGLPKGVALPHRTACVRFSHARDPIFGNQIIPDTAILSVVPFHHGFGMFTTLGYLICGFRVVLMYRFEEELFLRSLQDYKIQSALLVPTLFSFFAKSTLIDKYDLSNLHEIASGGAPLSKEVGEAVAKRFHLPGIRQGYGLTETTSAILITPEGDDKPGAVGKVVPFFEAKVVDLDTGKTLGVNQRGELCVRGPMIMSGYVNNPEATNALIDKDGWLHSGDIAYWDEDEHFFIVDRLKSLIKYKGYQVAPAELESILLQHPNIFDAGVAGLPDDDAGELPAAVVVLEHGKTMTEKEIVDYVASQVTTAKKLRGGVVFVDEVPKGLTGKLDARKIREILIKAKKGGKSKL
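Titration-based qHTS; buffer 50 mM imidazole pH 7.2, 50 mM KCl, 7 mM MgCl2, 10 uM ATP, 0.01% Tween 20, 0.05% BSA; luciferase/luciferin detector mix added after compound; 8 min, ambient; luminescence.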
ERK AVP block – blocks ERK signaling stimulated by vasopressin; HEK293-V1b, vasopressin-stimulated pERK AlphaScreen; Potency, µM (series often up to 57.5 µM), most hits filed as inhibitors; actives 0.99% (n = 72,000); further: nearly all actives have a fitted effect of over 55% in size
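HEK293 cells stably expressing V1b receptor, preincubated 30 min at 37 °C with compound, then stimulated 5 min with 25 nM vasopressin. Phospho-ERK by AlphaScreen SureFire after 5 h RT; normalized to DMSO and vasopressin; AC50 by Hill fit.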
GBA mod – alters purified human glucocerebrosidase activity; P04062; purified enzyme, resorufin glucoside fluorescence (screen aimed at inhibitors), 20 min; Potency, µM; actives 1.1% (n = 48,000); in the data active means potency below about 15 µM; inconclusive means mostly about 16 µM to 33 µM;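 further: the screen sought inhibitors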
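Compounds titrated against 0.2 nM normal enzyme, 30 uM resorufin beta-D-glucopyranoside substrate, citrate/phosphate buffer with taurocholate and tween-20, pH 5.9. Reaction ran 20 min at room temperature; fluorescence (Ex 548/Em 600) gave AC50.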
Bst PK mod – alters activity of Bacillus stearothermophilus pyruvate kinase. purified pyruvate kinase, luminescence ATP production; ribose 5-phosphate activator present at AC10. Potency, µM. actives 1.2% (n = 51,000); in the data active means potency below about 11 µM; inconclusive means mostly about 12 µM to 25 µM;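 the screen sought inhibitors and activators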
Large screens that a line does not name were inactive. Unless noted, the call rests on the fitted dose curve; in most records, active means well fitted curve in the direction sought with a large enough effect; inconclusive means small, poorly fitted or top-dose-only effect, or another doubt; inactive means no such curve, though single readings can be large; an effect the other way counts as inactive or inconclusive.

O=C(O)CC/C=C\CC[C@H]1[C@@H](N2CCCCC2)[C@@H](O)C[C@@H]1OCc1ccc(-c2ccccc2)cc1	none (no result: GBA mod, Bst PK mod)
Cc1cc(NC(=O)c2ccccc2)ncc1NC(=O)c1ccco1	FLuc inh 25µM
CCOCCOC(=O)c1[nH]c2c(c1C)C(=O)CC(c1ccc(N(C)C)cc1)C2 (centres undefined)	ERK AVP block 25.1µM (no result: GBA mod, Bst PK mod)
CN1CCC[C@@H]1c1cccnc1.O=C(O)c1ccccc1O.O=C([OH2+])c1ccccc1O.O=C([OH2+])c1ccccc1O.O=C([OH2+])c1ccccc1O.[Cu]	none (no result: GBA mod, Bst PK mod)
Cc1ccc(NC(=O)C(C)Sc2nnc(-c3cccnc3)o2)cc1 (centres undefined)	none
CCOC(=O)c1ccc(-n2c(N)c(C(=O)NCc3ccco3)sc2=S)cc1	ERK AVP block 20µM
Cc1ncsc1C(=O)Nc1nc2c(s1)CCCC2	FLuc inh 20µM
COc1ccc(-c2cc(-c3ccc(OC)cc3)[nH]n2)cc1	FLuc inh 15.8µM, ERK AVP block 3.16µM, Bst PK mod 2.14
N#CC1(O)CCCCC1	none (no result: FLuc inh, GBA mod, Bst PK mod)
CCCCN(C(=O)NC(=O)Nc1nc2ccc(OC)cc2s1)S(C)(=O)=O	FLuc inh 20µM
COc1ccc(CCn2c(C)cc(C(=O)CSc3nnc(N)s3)c2C)cc1	ERK AVP block 20µM
O=C(CSc1ncn[nH]1)Nc1nc(-c2ccccc2)ns1	none
Oc1ccc2cccnc2c1	none
CC(=O)c1cccc(NC(=O)NCCS(C)=O)c1 (centres undefined)	none
CSc1cccc(NC(=O)Nc2ccccc2)c1	FLuc inh 10µM, ERK AVP block inconclusive (no result: GBA mod, Bst PK mod)
C/C=C/OC(=O)NC(c1ccccc1)[C@@]1(C(=O)OCC)CCCC1=O (some centres undefined)	none (no result: FLuc inh, GBA mod, Bst PK mod)
FC(F)(F)c1nc(SCc2ccc(Cl)cc2)n[nH]1	none (no result: GBA mod, Bst PK mod)
CCOC(=O)c1c(C)c(C(=O)Nc2ccc3c(c2)OCCO3)c(C)n1C	none
CCn1cc(C(=O)OCC(=O)OC2CC(C)CCC2C(C)C)c(=O)c2ccc(C)nc21 (centres undefined)	ERK AVP block 25µM
COc1ccc(C(=O)N2CCC[C@@]3(CCN(Cc4ccccc4OC)C3)C2)cc1	none (no result: GBA mod, Bst PK mod)
O=C(Nc1nc(-c2ccc3c(c2)OCO3)cs1)C1CC1	FLuc inh 13µM (no result: ERK AVP block, GBA mod, Bst PK mod)
COc1ccc(OCc2nnc3n2N=C(c2ccc(OC)cc2)CS3)cc1	ERK AVP block 25µM (no result: GBA mod, Bst PK mod)
Cc1occc1C(=O)Nc1cc(=O)n(C)c(=O)n1C	none
CCCCOC(=O)Nc1ccc(N2CCCCC2)cc1	FLuc inh 13µM (no result: GBA mod, Bst PK mod)
Cc1nc(NC2CCCCC2)c2nc(-c3ccccc3)n(CCCN(C)C)c2n1	none (no result: FLuc inh, GBA mod, Bst PK mod)
O=C(CN1CCN(Cc2ccccc2)CC1)N1CCCc2c1c(=O)oc1ccc(O)cc21	GBA mod 14
c1csc(CNc2ncncc2-c2ccoc2)c1	none (no result: GBA mod, Bst PK mod)
Cc1cc(S(=O)(=O)N(Cc2ccccc2)Cc2ccc(N(C)C)cc2)ccc1-n1cnnn1	GBA mod 8.48
CN1/C(=C\C(=O)c2ccco2)C(C)(C)c2ccccc21	ERK AVP block inconclusive
COc1ccc(-c2nnc(SC(C)C(=O)Nc3ccc4c(c3)OCCO4)o2)cc1 (centres undefined)	FLuc inh 20µM (no result: Bst PK mod)
CC(C)CCNC(=O)C(c1ccco1)N(C(=O)Cn1nnc2ccccc21)c1ccc2c(c1)OCO2 (centres undefined)	GBA mod 8.2
CCOC(=O)c1c(C2COc3ccccc3O2)csc1N (centres undefined)	ERK AVP block 32µM (no result: Bst PK mod)
CC(=NCc1ccco1)c1c(C)[nH]n(-c2nc3ccccc3s2)c1=O	FLuc inh 2µM (no result: Bst PK mod)
Clc1ccc(CSC2=NCCN2)cc1Cl	none (no result: GBA mod, Bst PK mod)
Cc1cc(/C=c2/sc3nc4ccccc4n3c2=O)c(C)n1-c1ccccn1	FLuc inh 0.501µM, Bst PK mod 0.843 (no result: ERK AVP block, GBA mod)
Oc1[nH]c2ccccc2c1C=Nc1ccc2c(c1)OCCO2	FLuc inh 3.98µM, ERK AVP block 20µM, GBA mod inconclusive, Bst PK mod 3.15
COc1ccc(OCCSc2ncccn2)cc1	FLuc inh 25µM (no result: Bst PK mod)
Cc1cc(C(=O)CSc2nnc(N)s2)c(C)n1CCc1ccc(Cl)cc1	none
CC(C)n1c(CNC(=O)c2ccccc2)nc2ccccc21	GBA mod 8.4
CCN(CC)c1ccc(NC(=O)Nc2cccc(C(C)=O)c2)cc1	FLuc inh 7.9µM, ERK AVP block inconclusive, Bst PK mod 9
COc1ccc(/C=N/n2cc(-c3ccccc3)nc2N)cc1	none (no result: GBA mod, Bst PK mod)
Cc1cc(C(=O)Nc2cccc(C(=O)O)c2)oc1C	FLuc inh 16µM
CC(C)CCn1cnc2c(c1=O)c1nc3ccccc3nc1n2Cc1ccc2c(c1)OCO2	GBA mod 6.1
O=NC1=C(c2c(O)[nH]c3ccccc23)CCCC1	none (no result: GBA mod, Bst PK mod)
CC(Sc1ccc2c(c1)OCCO2)C(=O)Nc1ccc2c(c1)OCO2 (centres undefined)	GBA mod 15
O=C(c1ccccc1)c1nnc(-c2ccccc2F)o1	FLuc inh 3.98µM, Bst PK mod 8.49
O=C(c1cnccn1)N1CCC2(CCCN(c3ccccn3)C2)CC1	none (no result: GBA mod, Bst PK mod)
CC1CCC2C(=O)N3C(CCC(C)C3c3ccc(-c4ccco4)cc3)C(=O)N2C1c1ccc(-c2ccco2)cc1 (centres undefined)	none (no result: FLuc inh, GBA mod, Bst PK mod)
CNc1ncncc1-c1ccc(C(=O)N(C)C)cc1	none (no result: GBA mod, Bst PK mod)
CN(C)c1nc(-c2cccc(NS(C)(=O)=O)c2)nc2ccccc12	none (no result: GBA mod, Bst PK mod)
COc1ccc(C(=O)N=c2nc3ccccn3s2)cc1	FLuc inh 0.5µM, Bst PK mod 0.68
